Assay outcomes: PubChem BioAssay, several laboratories
Sampled rows, rich in hits. Any-hit rate of the full collection: about 27%.
CYP2C19 inhib: blockers of cytochrome P450 2C19 activity – biochemical, luminescence, ADME assay, primary screen | P33261 | CYP2C19 Supersomes, luciferin-H EGE luminescence, 30 min | inhibition, % at 5 µM | actives 21% (n = 96,000);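 active = CYP2C19 inhibition above a set limit at 5 µM in the primary screen, cut at about 50% in these data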;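 note: plate controls were negative control wells for no effect and 2.5 mM tranylcypromine positive control for full effect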
CYP2C9 activ: human CYP2C9 activators, primary screen, biochemical, luminescence; recombinant CYP2C9, luciferin-H conversion; hits give high values; factor 1 = untreated enzyme, 0 = blocked; Cytochrome P450 2C9 (Homo sapiens), P11712; activation factor at 5 µM; AID 1024, 2008; actives 1.4% (n = 96,000);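 active = activation factor of 2 or more for CYP2C9 at a 5 µM dose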;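 note: 0 = sulfaphenazole-blocked wells and 1 = vehicle-only wells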
Target sequence (P11712 whole entry, looked up): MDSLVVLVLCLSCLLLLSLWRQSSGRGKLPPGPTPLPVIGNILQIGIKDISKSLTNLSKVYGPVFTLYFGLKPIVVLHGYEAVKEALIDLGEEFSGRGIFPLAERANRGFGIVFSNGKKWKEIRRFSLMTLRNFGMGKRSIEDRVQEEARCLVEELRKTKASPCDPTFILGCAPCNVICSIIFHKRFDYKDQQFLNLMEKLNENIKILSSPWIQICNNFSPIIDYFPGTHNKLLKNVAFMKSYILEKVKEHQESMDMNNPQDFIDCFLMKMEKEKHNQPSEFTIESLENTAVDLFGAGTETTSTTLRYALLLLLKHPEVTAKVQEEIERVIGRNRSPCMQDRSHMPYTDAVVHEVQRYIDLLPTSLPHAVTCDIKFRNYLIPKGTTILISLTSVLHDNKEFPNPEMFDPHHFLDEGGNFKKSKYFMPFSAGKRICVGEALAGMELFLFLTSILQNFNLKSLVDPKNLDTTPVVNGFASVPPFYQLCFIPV
CYP2C9 inh: blockers of cytochrome P450 2C9 activity – biochemical, luminescence, ADME assay, primary screen; CYP2C9 Supersomes, luciferin-H conversion; inhibition, % at 5 µM; actives 20% (n = 96,000); AID 777, 2007;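 active = blocking of liver enzyme CYP2C9 beyond about 50% at 5 µM, limit read from the data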
Cav32 inh: Cav3.2 calcium influx blockers – cell-based, Fluo-4 calcium fluorescence, FDSS, MLSMR library, primary screen; AID 449739, 2010; actives 4% (n = 100,000); B-score at 10 µM; Cav3.2-expressing cells; hits give low values;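 active = single-dose well whose peak fluorescence ratio is a statistical outlier from its plate by either plate-standardised score or position-corrected B-score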
CYP2C19 act: human CYP2C19 activators, primary screen, biochemical, luminescence; Cytochrome P450 2C19 (Homo sapiens), P33261; recombinant CYP2C19, luciferin-H EGE luminescence; hits give high values; 0 = fully inhibited enzyme, 1 = untreated enzyme; activation factor at 5 µM; 96,000 tested, under 10 active; AID 1025, 2008;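 active = activation factor of at least 2 at 5 µM in the primary screen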;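 note: 0 = wells with 2.5 mM tranylcypromine and 1 = vehicle-only wells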
The depositor's hits bear a star; . = no result shown.

SMILES	CYP2C19 inhib	CYP2C9 activ	CYP2C9 inh	Cav32 inh	CYP2C19 act
CN(Cc1cccs1)C(=O)CSc1nnnn1C	28.2	1.1	-12.4	0.385	0.7
Cc1cccc(S(=O)(=O)N2CN(Cc3ccco3)c3nc4ccccc4nc32)c1	79.0*	0.4	60.9*	-0.321	0.2
COc1ccc(C(=O)Nc2nc3c(s2)Cc2cc(OC)ccc2-3)cc1	33.6	0.6	37.3	0.721	0.7
CCCCc1nn(-c2cc(Cl)ccc2OC)c2c1C(=O)CC(C)(C)C2	44.2	0.4	55.8*	-3.2	0.6
Cc1ccc(-c2ccc(/C=N/N3C(=O)C4C5C=CC(CC5)C4C3=O)o2)c([N+](=O)[O-])c1 (stereo not drawn)	-0.8	0.3	70.1*	-3.07	1
COc1ccc(/C=N/NS(=O)(=O)c2ccccc2)cc1OS(=O)(=O)c1ccc(C)cc1	52.0*	0.1	92.7*	-3.68	0.5
CCOC(=O)C(CSCC(=O)c1ccc(Br)cc1)NC(=O)OC(C)(C)C (stereo not drawn)	93.4*	0.2	81.9*	-3.22	0.1
CCOC(=O)Cc1cnc(NC(=O)NC(C(=O)OCC)(c2ccccc2)C(F)(F)F)s1 (stereo not drawn)	53.0*	0.7	32.7	-4.72	0.5
CN(C)c1oc(-c2ccccc2Cl)nc1S(=O)(=O)c1ccccc1	78.7*	1.4	-43.9	-6.29*	0.2
CC(C)CSc1ncnc2c1oc1nc3c(cc12)COC(C)(C)C3	21.2	0.3	72.4*	.	0.8
Nc1nnc(SCC(=O)c2ccccc2)s1	21.0	1	0.4	0.371	0.8
COC(=O)c1cc2c(C)c(C)c3ccccn3c-2c1C(=O)OC	8.8	1.2	-16.4	0.097	0.9
Cc1nn(-c2c(Cl)cc(Cl)cc2Cl)c(=O)c2ccccc12	48.2	0.8	16.3	-4.97*	0.5
COc1ccccc1CCn1c(N)c(C#N)c2nc3ccccc3nc21	38.4	0.4	55.4*	-1.84	0.6
CC(C)N1C(=O)C2C(c3ccccc3O)NC(C)(C(=O)O)C2C1=O (stereo not drawn)	-24.0	1.4	-38.7	-0.167	1.2
CC1(C)CC(=O)C2(CC3=C(CC(C)(C)CC3=O)O2)C(=O)C1	-3.1	1	-4.6	-0.674	1
CC(C)NC(=O)c1onc(CSc2cccc3ccccc23)c1C(=O)O	31.8	0	95.2*	-0.675	0.7
COC(=O)c1cc(OC)c(OC)cc1NC(=O)CSc1ccccc1	65.2*	0.9	7.3	-3.18	0.3
COCCOCCn1c(CCCO)nc2ccccc21	-19.4	1.2	-20.9	0.97	1.2
Cc1ccc(N2C(=O)c3ccccc3C2Nc2ccc(S(=O)(=O)N3CCCCC3)cc2)nc1 (stereo not drawn)	14.3	0.6	35.8	-1.8	0.9
Cc1ccc(CCNC(=O)CN2CCN(Cc3ccccc3F)C2=O)cc1	48.2	0.2	81.3*	-0.416	0.5
Cc1ccc(Cl)cc1N1CCN(CC(=O)Nc2ccc3[nH]c(=O)[nH]c3c2)CC1	13.3	1.2	-21.3	-0.363	0.9
CCCCC(=O)Nc1ccc(C(=O)N2CCC(C(=O)OCC)CC2)cc1	67.7*	0.5	53.6*	0.637	0.3
CSc1ccccc1NC(=O)c1cc(-c2cccs2)on1	7.5	2.7*	-165.1	0.564	0.9
Cc1cc(C)c2c(CC(=O)Nc3nccs3)coc2c1	12.3	0.8	19.8	.	0.9
SMILES	CYP2C19 inhib	CYP2C9 activ	CYP2C9 inh	Cav32 inh	CYP2C19 act
CCOC(=O)C1CCN(c2c(NC3CCCCCCC3)c(=O)c2=O)CC1	8.3	0.9	13.4	0.0682	0.9
O=C(CN1CCN(c2ccc(F)cc2)CC1)c1ccc2c(c1)OCO2	33.0	0.7	31.2	.	0.7
COc1cccc(CNS(=O)(=O)/C=C/c2ccc3c(c2)OCO3)c1	98.8*	0.3	69.1*	-3.38	0
CCC(C)c1ccc(-c2cc(C(=O)OCC(=O)Nc3cc(C)on3)c3ccccc3n2)cc1 (stereo not drawn)	50.6*	0.7	30.3	-0.903	0.5
COc1ccccc1N1CCN(C2CCN(S(=O)(=O)c3ccc4ccccc4c3)CC2)CC1	15.4	1.4	-40.4	-1.81	0.8
CNC(=O)CC(C(=O)O)c1ccc(OCC(C)C)cc1 (stereo not drawn)	-13.6	1.1	-12.7	.	1.1
Cc1ccc(C(=O)NC(=S)Nc2ccccc2C(F)(F)F)cc1	8.4	1.4	-37.4	-1.12	0.9
CN(C)CCN(Cc1ccccc1)c1ccnc(N(C)C)c1C#N	-2.9	1	2.5	.	1
COCC(C)NCc1cccc(OC)c1OC (stereo not drawn)	21.6	0.9	7.3	0.166	0.8
CN(C(=O)C1CCCO1)c1nnc(-c2ccccn2)s1 (stereo not drawn)	-5.6	1.1	-8.5	0.156	1.1
Cc1cc(OC(=O)c2ccc(Cl)cc2Cl)nc(C)n1	-6.1	1.1	-9.7	2.99	1.1
CCN(CC)S(=O)(=O)c1ccc(Oc2ccc(S(=O)(=O)N(CC)CC)cc2)cc1	67.2*	0.1	87.3*	-1.17	0.3
Cc1cc(Nc2ccccc2)n(-c2ccccc2)n1	89.9*	0.3	75.0*	-8.36*	0.1
O=C1c2ccccc2S(=O)(=O)N1Cc1nc2ccccc2s1	85.6*	0.6	39.7	-1.44	0.1
CCSC1=C(C#N)C(c2ccc(F)cc2)CC(=O)N1 (stereo not drawn)	37.6	0.9	10.5	0.724	0.6
c1ccc(NC2=Nc3ccccc3CC2)cc1	67.7*	0.8	18.3	0.808	0.3
CN(CC(=O)Nc1cccc2ccccc12)c1ccc(S(=O)(=O)N2CCOCC2)cn1	-14.6	0.8	20.1	-0.0701	1.1
O=S(=O)(c1ccccc1)c1nc(-c2ccco2)oc1NCCN1CCOCC1	6.1	1.4	-39.0	-2.32	0.9
CC1CCCN(S(=O)(=O)Cc2ccc(Cl)cc2)C1 (stereo not drawn)	97.0*	1	-0.7	0.00986	0
Cc1nnsc1NC(=O)OCc1ccccc1Cl	76.4*	0.7	28.2	-0.176	0.2
O=C1Nc2ccccc2C1(c1ccccc1)c1ccccc1	71.6*	0.3	73.9*	-9.52*	0.3
Cc1occc1-c1nnc(SCC(=O)Nc2ccccc2)n1C(C)c1ccccc1 (stereo not drawn)	88.7*	0	96.0*	-4.27*	0.1
Cc1c(Br)cc(C(=O)NC2CCCCC2)c(C)c1C	-7.9	1.4	-36.2	-0.479	1.1
COc1ccc(C(=O)N2CCN=C2SC)cc1OC	4.5	1	-2.6	-0.606	1
O=C(Nc1nnc(C2CC2)s1)c1cc(-c2ccccc2)nn1-c1ccccc1	20.7	0.7	34.1	.	0.8
CN(c1ccc(OCC(=O)N2CCCCC2)cc1)S(=O)(=O)c1cccs1	47.0	0.3	68.6*	0.922	0.5
CC1(C)CC(=O)C/C(=N/NC(=O)CCCOc2ccc(Cl)cc2Cl)C1	3.4	0.8	18.8	-0.0141	1
Cc1cc(C(=O)CSc2n[nH]c(N)n2)c(C)n1C1CC1	-14.4	1.8	-77.3	0.12	1.1
